# This is one part of a sample in which hits are shown more often than they occur.
# ERK EGF inh: qHTS Assay for Inhibitors of the ERK Signaling Pathway using a Homogeneous Screening Assay; Stimulation with EGF; HEK293-V1b, EGF-stimulated phospho-ERK AlphaScreen; Potency, µM (titrated, usually from 11.5 µM), for inactives: at the highest dose activity change, negative = inhibition, usual class: inhibitors; hit rate 0.41% among 130,000; AID 1454, 2008; active = well fitted inhibition curve with a large enough effect;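 also: plate controls were stimulated vehicle wells for no effect and unstimulated vehicle basal for full effect; nearly all actives have a fitted effect of over 55% in size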
#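 HEK293 cells stably expressing V1b receptor, serum-reduced (1% FBS) overnight, pretreated 30 min with compound, then stimulated 5 min with 25 nM EGF; phospho-ERK detected by AlphaScreen SureFire. AC50 from Hill fits, normalized to DMSO and EGF.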
# * = called active by the depositor; [ ] = remark or other dose. Potency is read from the fitted curve at half-maximal effect.
SMILES,ERK EGF inh
COc1cccc(C2CC(c3cccc(Br)c3)n3ncnc3N2)c1 (centres undefined),-1.1%
CC(=O)c1ccc(-n2c(SCC(=O)c3c[nH]c4ccccc34)nc3ccccc3c2=O)cc1,10.0%
Cc1cccc(OCC(=O)Nc2cc(S(=O)(=O)N3CCCCC3)ccc2N2CCN(C)CC2)c1,9.8%
COC(=O)C1=C(C(=O)OC)[C@@H]2N(C)c3ccccc3[C@@]23C[C@@H](C(=O)OC)N(C(=O)C2CCC2)C3=N1,-1.6%[57.5 µM]
CC#CCc1cc2ccccc2c(=O)o1,-6.5%[57.5 µM]
O=S(=O)(c1cccc(NC(=S)N2CCN(c3cccc(Cl)c3)CC2)c1)C(F)F,25.1µM*
CC1=CC(=O)c2ccccc2C1=O,-13.4%
O=S(=O)(NC1c2cccc3cccc(c23)C1N1CCNCC1)c1ccc(Cl)cc1 (centres undefined),1.2%
CSc1cccc(NC(=S)N(CCC(C)C)C(C)c2ccncc2)c1 (centres undefined),-19.9%[57.5 µM]
O=C(COC(=O)CCc1nc2ccccc2c(=O)[nH]1)NC(c1ccccc1)c1ccccc1,-15.0%[57.5 µM]
CCOc1ccc(C(=O)OC2CCN(C)CC2)cc1,-16.2%
Cc1ccc(/C=N/n2cc(-c3ccccc3)[nH]c2=S)s1,0.5%
Cc1ccc(-c2nc(NC(=O)c3ccc(S(=O)(=O)N(CCC#N)CCC#N)cc3)sc2-c2ccccc2)cc1,0.3%
O=c1cc(-c2ccc(O)cc2)oc2cc(O)ccc12,-6.5%
O=C(CCCCl)NC(=S)Nc1ccc(CN2CCOCC2)cc1,6.9%[57.5 µM]
COc1ccc(N2CCC(CNC(=S)Nc3c(C)cc(C)cc3C)C2)cc1 (centres undefined),8.91µM*
COc1ccc(C2C(C#N)=C(N)Nc3nc4ccccc4n32)cc1 (centres undefined),-7.8%
COc1ccc(CCNC(=O)c2ccc3c(c2)SC2=NS(=O)(=O)CCN23)cc1,14.1%[57.5 µM]
COc1ccc(CNC(=O)OCCN2CCN(S(=O)(=O)c3ccc(C)cc3)CCC2=O)cc1,6.5%
COc1ccc(-c2nc(-c3cccnc3)no2)cc1,1.1%[57.5 µM]
CCOC(=O)CSc1nc(C)nc2c1sc1nc(C)c(C(C)=O)c(-c3ccc(OC)cc3)c12,-4.9%
COc1ccccc1NC(=S)N(c1ccccc1)C(C)C,1.0%
Cn1cc(C=O)c2ccccc21,18.6%
O=c1c2cccnc2nc2n1CCCCC2,-1.3%
N.N.N.N.N.N.N.N.N.N.N.N.N.N.O.O.[Cl-].[Cl-].[Cl-].[Cl-].[Cl-].[Cl-].[Ru].[Ru].[Ru],15.8µM*
SMILES,ERK EGF inh
COc1ccc(NC(=O)Nc2cnccn2)cc1,2.5%[57.5 µM]
COc1ccc(C(=O)NCCN2CCOCC2)cc1OC,-8.9%
CCOC(=O)c1sc(Nc2nc3c(OC)cccc3s2)cc1C,25.1µM*
CN=c1scc(-c2ccccc2F)n1/N=C/c1ccc(O)c(O)c1O,28.2µM*
COC(=O)c1ccccc1NC(=O)CSc1nc2ncccc2[nH]1,0.9%
O=C(O)c1ccc(C(=O)C(=O)c2ccccc2)cc1,-0.4%[57.5 µM]
CC(=O)Nc1ccc(NC2=C(Cl)C(=O)c3ccccc3C2=O)cc1,22.0%
N#Cc1ccc(/C=N/NC(=O)c2ccccc2F)cc1,-11.4%
CCN1C(=O)/C(=C\c2ccncc2)SC1=S,-14.6%[57.5 µM]
O=[N+]([O-])c1cc(/C=N/n2cnnc2)ccc1N1CCCC1,-5.9%[57.5 µM]
O=C(O)c1cccc(Nc2ncnc3ccc(Br)cc23)c1,-9.3%[57.5 µM]
CCCNC(=O)c1noc2c1CCc1ccccc1-2,9.2%
O=C(c1ccncc1)N1CCC2(CC1)CCN(c1cccc(-c3ccccc3)c1)CC2,-2.9%
CCn1cc(C(=O)O)c(=O)c2cc(F)c(N3CCN(S(=O)(=O)c4ccc(NC(C)=O)cc4)CC3)cc21,0.4%
O=C1C=C(O)c2c(O)cccc2C1=O,-7.5%[57.5 µM]
CCCOc1ccc(CSc2n[nH]c(C)n2)cc1,-1.3%[57.5 µM]
Cc1nnc2ccc(-c3cccc(NC(=O)c4ccco4)c3)nn12,6.1%
CC1CCC(C(C)C)[C@H](OC(=O)c2ccccc2)C1 (some centres undefined),16.9%
Cc1csc2c(N3CCN(C(=O)c4ccc(C(C)(C)C)cc4)CC3)ncnc12,28.2µM*
Cc1onc(C(=O)Nc2cccnc2Cl)c1[N+](=O)[O-],1.1%
CC[n+]1ccc(/C=C/c2ccc(N(C)C)cc2)c2ccccc21,14.1µM*
CN(C)S(=O)(=O)c1cccc(-c2csc(N/N=C/c3ccco3)n2)c1,22.4µM*
O=S(=O)(c1ccc(Br)cc1)N1CCCN(Cc2cccc(F)c2)CC1,-6.0%
COc1ccc(CN2CCN(CCc3ccccc3)C(CCO)C2)c(O)c1 (centres undefined),5.1%
CC1=NN(c2ccccc2)C(=O)/C1=C\c1cn(C)c2ccccc12,14.1µM*
SMILES,ERK EGF inh
N#CC(C#N)=C(Nc1ccccc1)c1ccccc1,-2.1%
Cc1ccc(-c2cc(C(=O)Nc3ccccn3)c3ccccc3n2)o1,-4.2%
O=C(Nc1ccccc1-c1ccccc1NC(=O)c1ccco1)c1ccco1,-8.8%
Cn1c(SCC(=O)N2CCCC2)nc2cccnc21,-6.2%
CC(=O)N1/C(=C/c2ccc(N(C)C)cc2)C(=O)c2ccccc21,25.1µM*
CN(C)c1ccc(/C=C/C(=O)c2cc(Cl)ccc2O)cc1,14.1µM*
C=CCOC(=O)C1=C(C)Nc2[nH]c(=O)[nH]c(=O)c2C1c1ccccc1 (centres undefined),4.3%
Oc1cc(-c2ccccc2)c2ccccc2c1,5.3%
Nc1nc(-c2ccccc2)c(N=Nc2cccc3ccccc23)s1,20µM*
O=[N+]([O-])c1cc(-c2ncccn2)c([N+](=O)[O-])s1,4.2%
COc1cccc2sc(Nc3nc4ccc(NC(C)=O)cc4s3)nc12,1.2%
